BL2 CD40 inh: inhibitors of CD40-induced NF-kB signaling, primary screen, BL2 cells, luciferase reporter, single point. CD40L-induced, 4 h. actives 0.94% (n = 83,000). inhibition, % at 10 µM;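 active = mean inhibition of at least 50% with a set share of replicates also reaching that level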
Each line names hits and unclear results; the compound was inactive in the other large screens; [ ] = dose if it differs, or a comment. The entries come from a sample that favours hits as a whole.

O=C1C(F)=CC(COC(c2ccccc2)(c2ccccc2)c2ccccc2)OC1n1cc(F)c(=O)[nH]c1=O (centres undefined)	BL2 CD40 inh 101
C[C@@H]1CN([C@@H](C)CO)C(=O)c2cccc(NC(=O)Nc3ccc(F)cc3)c2O[C@@H]1CN(C)S(=O)(=O)c1ccc(Cl)cc1	none
COc1cccc(C#Cc2ccc([C@@H]3[C@@H](C#N)N(C(=O)c4ccccn4)[C@@H]3CO)cc2)c1	none
O=C(C1CC1)N1CCCCN2[C@H](C1)[C@H](c1ccc(C#CC3CCCC3)cc1)[C@@H]2CO	none
Cc1noc(C)c1NC(=O)N(C)C[C@@H]1OCCCC[C@@H](C)Oc2ccc(NC(=O)Nc3ccc(C(F)(F)F)cc3)cc2C(=O)N([C@H](C)CO)C[C@H]1C	BL2 CD40 inh 60[25 µM]
Cc1ccc(-c2cnc3c(c2)C(=O)N([C@@H](C)CO)C[C@H](C)[C@H](CN(C)C(=O)CN(C)C)O3)cc1	none
Cc1noc(C)c1S(=O)(=O)Nc1ccc2c(c1)CC(=O)N([C@H](C)CO)C[C@H](C)[C@@H](CN(C)Cc1ccc(Oc3ccccc3)cc1)O2	none
O=C(Nc1ccc(C(F)(F)F)cc1)N1[C@@H]2CNC[C@H]1C2c1ccc(/C=C/c2ccccc2)cc1 (some centres undefined)	none
C[C@H](CO)N1C[C@H](C)[C@H](CN(C)C(=O)c2cc(Cl)cc(Cl)c2)OCc2ccccc2-c2c(n(C)c3ccccc23)C1=O	none
O=C(C[C@@H]1C[C@H]2c3cc(NC(=O)c4ccc5c(c4)OCO5)ccc3O[C@H]2[C@H](CO)O1)NCc1ccc(Oc2ccccc2)cc1	none
COc1cccc(/C=C/C(=O)OCC(=O)NC2CCCCCCC2)c1	none
COC(=O)c1ccc(CSc2nnnn2-c2ccccc2)o1	none
C[C@H]1CN([C@@H](C)CO)C(=O)c2c(c3ccccc3n2C)-c2ccccc2CO[C@H]1CN(C)C(=O)Nc1ccccc1C(F)(F)F	BL2 CD40 inh 59[25 µM]
C[C@H](CO)N1C[C@H](C)[C@@H](CN(C)Cc2cccc(F)c2)OCc2ccccc2-c2c(n(C)c3ccccc23)C1=O	none
O=C(C1CCCC1)N1[C@H](CO)[C@@H]2c3ccccc3NC[C@@H]21	none
O=C(C[C@@H]1C[C@H]2c3cc(NC(=O)Nc4ccccc4)ccc3O[C@H]2[C@H](CO)O1)NCc1ccccc1	none
Cc1onc(-c2ccccc2)c1C(=O)OCC(=O)Nc1ccccc1	none
CC(C)[C@@H]1C(=O)N[C@@H](c2ccc(F)cc2)CC=CC[C@H](C)Oc2ccccc2C(=O)N1C (mixture of isomers)	none
C[C@H](CO)N1C[C@H](C)[C@@H](CN(C)C(=O)Nc2ccc3c(c2)OCO3)Oc2c(NS(=O)(=O)c3ccc(Cl)cc3)cccc2C1=O	none
C[C@H]1CN([C@@H](C)CO)C(=O)Cc2cc(NS(=O)(=O)c3ccc(F)cc3)ccc2O[C@@H]1CN(C)Cc1ccncc1	none
OC(CCN1CCCCC1)c1ccc(-c2ccccc2)cc1 (centres undefined)	BL2 CD40 inh 57
O=C(NCCc1ccccc1)c1noc2c1CCc1ccccc1-2	none
COCC(=O)N1[C@H](C#N)[C@H](c2ccc(C3=CCCCC3)cc2)[C@@H]1CO	none
O=C(NCCS(=O)(=O)NCCc1ccccc1)c1ccccc1	none
N#C[C@H]1[C@H](c2ccc(C#Cc3ccc(F)cc3)cc2)[C@H](CO)N1C(=O)C1CC1	none
O=C(NC[C@@H]1N[C@@H](CO)[C@H]1c1ccc(C2=CCCCC2)cc1)c1ccccc1	none
N#C[C@H]1[C@@H](c2ccc(C#Cc3ccccc3F)cc2)[C@@H](CO)N1C(=O)C1CCCC1	none
C[C@@H]1CN([C@H](C)CO)C(=O)c2cc(C3=CCCCC3)cnc2O[C@@H]1CN(C)S(=O)(=O)c1cn(C)cn1	none
CCS(=O)(=O)N1[C@H](CO)[C@@H](c2ccc(C#Cc3ccccc3F)cc2)[C@@H]1C#N	BL2 CD40 inh 65[25 µM]
C[C@@H]1CN([C@@H](C)CO)C(=O)c2c(c3ccccc3n2C)-c2ccccc2CO[C@H]1CN(C)C(=O)c1cc(Cl)cc(Cl)c1	none
Cc1noc(C)c1NC(=O)N(C)C[C@@H]1OCCCC[C@@H](C)Oc2ccc(NC(=O)Nc3ccc(C(F)(F)F)cc3)cc2C(=O)N([C@H](C)CO)C[C@@H]1C	none
CCCNC(=O)N1[C@H](C#N)[C@H](c2ccc(C#Cc3cccc(F)c3)cc2)[C@H]1CO	BL2 CD40 inh 77[25 µM]
CCN1CCN(C(=O)c2ccc(-c3nc4ccccc4s3)s2)CC1	none
N#C[C@@H]1[C@@H](c2ccc(C#Cc3cccc(F)c3)cc2)[C@@H](CO)N1C(=O)C1CCCC1	none
C[C@@H]1CN([C@H](C)CO)C(=O)Cc2cc(NS(=O)(=O)c3ccc(F)cc3)ccc2O[C@@H]1CN(C)Cc1ccc(C(F)(F)F)cc1	none
C[C@@H]1CCCCO[C@H](CN(C)CC2CCCCC2)[C@H](C)CN([C@@H](C)CO)C(=O)c2cc(NC(=O)Nc3ccc(C(F)(F)F)cc3)ccc2O1	BL2 CD40 inh 55[25 µM]
C[C@@H]1CN([C@H](C)CO)C(=O)c2c(c3ccccc3n2C)-c2ccccc2CO[C@@H]1CN(C)Cc1ccc(C(F)(F)F)cc1	none
COc1ccc(C(=O)/C=C/C(=O)N(CC(=O)NC2CCCCC2)Cc2ccccc2OC)c(O)c1	none
COC(=O)c1ccc(OC(=O)CCS(=O)(=O)c2ccc(C)cc2)cc1	none
C[C@@H]1CN([C@@H](C)CO)C(=O)c2c(c3ccccc3n2C)-c2ccccc2CO[C@H]1CN(C)S(=O)(=O)c1ccc([N+](=O)[O-])cc1	BL2 CD40 inh 55[25 µM]
CCC(=O)N1CC2(C1)CN(C(=O)c1cnccn1)[C@@H](CO)c1c2c2ccc(OC)cc2n1C	none
N#C[C@@H]1[C@H](c2ccc(C#Cc3ccc(F)cc3)cc2)[C@@H](CO)N1C(=O)C1CCCC1	BL2 CD40 inh 87
CCC(=O)N1[C@@H]2c3cccc(=O)n3C[C@H]1[C@H](CO)[C@H]2C(=O)NC1Cc2ccccc2C1	none
CC1CC(C)(C)Nc2ccc(N=O)cc21 (centres undefined)	none
C[C@H]1CN([C@@H](C)CO)C(=O)c2ccccc2-c2ccccc2CO[C@@H]1CN(C)S(=O)(=O)c1cccs1	none
CCNC(=O)[C@H]1[C@H](CO)[C@H]2Cn3c(ccc(C4=CCCCC4)c3=O)[C@@H]1N2CCC(F)(F)F	none
N#C[C@@H]1[C@H](c2ccc(C#Cc3ccc(F)cc3)cc2)[C@@H](CO)N1C(=O)C1CC1	BL2 CD40 inh 72
C[C@H](CO)N1C[C@H](C)[C@H](CN(C)S(=O)(=O)c2ccc(Cl)cc2)Oc2c(NC(=O)Nc3ccc(F)cc3)cccc2C1=O	BL2 CD40 inh 85[25 µM]
N#C[C@@H]1[C@@H](c2ccc(-c3ccncc3)cc2)[C@@H](CO)N1C(=O)CN1CCOCC1	none
COc1ccc(S(=O)(=O)N(C)C[C@H]2OCCCC[C@@H](C)Oc3ccc(NS(=O)(=O)c4ccc(Cl)cc4)cc3C(=O)N([C@@H](C)CO)C[C@H]2C)cc1	none
C[C@@H]1CN(C)C(=O)c2cccc(NS(C)(=O)=O)c2O[C@H]1CN(C)C	none
CCNC(=O)C[C@@H]1CC[C@@H]2[C@H](COC[C@@H](O)CN2C(=O)c2ccccn2)O1	none
CN1C(=O)c2cc(NC(=O)c3cscn3)ccc2OC[C@@H]2O[C@@H](CC(=O)N3CCOCC3)CC[C@H]21	none
C[C@H](NC(=O)C[C@H]1CC[C@@H]2[C@@H](COc3ccc(NS(=O)(=O)c4ccc(Cl)cc4)cc3C(=O)N2C)O1)c1ccccc1	none
COCC(=O)N1[C@H](CO)[C@H]2c3ccccc3N(C(=O)Nc3cc(F)ccc3F)C[C@H]21	none
Cc1noc(C)c1S(=O)(=O)Nc1ccc2c(c1)CC(=O)N([C@@H](C)CO)C[C@@H](C)[C@@H](CN(C)Cc1ccccc1)O2	none
CCNC(=O)[C@@H]1[C@@H](CO)[C@@H]2Cn3c(ccc(-c4ccc(F)cc4)c3=O)[C@H]1N2C(=O)C1CC1	none
COC(=O)C(CCCN=C(N)N)NC(=O)CCCc1c(-c2ccccc2)[nH]c2c(F)cc(F)cc12 (centres undefined)	none
